# Measured values reported in PubChem BioAssay (EPA / NIEHS).
# Results filed as inconclusive are left out. Active and inactive are the calls of the source. The calls were made as follows: active = hit-call score of the fitted dose curve at least 0.9, where 1 is the maximum; inconclusive = response in the unintended direction; inactive = score below 0.9.
# Target: Hepatocyte nuclear factor 4-alpha (Homo sapiens) (UniProt P41235)
# Test: ATG_HNF4a_TRANS: Attagene TRANS-FACTORIAL HepG2 Assay for human Hepatocyte Nuclear Factor 4 alpha (HNF4a) (AID 2282982)
# Conditions: HepG2 HNF4a transactivation reporter, mRNA readout
# Protocol: ATG_TRANS is a cell-based, multiplexed-readout assay that uses HepG2, a human liver cell line, with measurements taken at 24 hours after chemical dosing in a 24-well plate.ATG_HNF4a_TRANS is one of 30 assay component(s) measured or calculated from the ATG_TRANS assay. It is designed to make measurements of mRNA induction, a form of inducible reporter, as detected with fluorescence intensity signals by Reverse transcription polymerase chain reaction (RT-PCR) and Capillary electrophoresis technology.Data from the assay component ATG_HNF4a_TRANS was analyzed into 1 assay endpoint. This assay endpoint, ATG_HNF4a_TRANS, was analyzed in the positive analysis fitting direction relative to DMSO as the negative control and baseline of activity. Using a type of inducible reporter, measures of mRNA for gain-of-signal activity can be used to understand the reporter gene at the transcription factor-level as they relate to the gene HNF4A. Furthermore, this assay endpoint can be referred to as a primary readout, because this assay has produced multiple assay endpoints where this one serves a reporter gene function. To generalize the intended target to other relatable targets, this assay endpoint is annotated to the nuclear receptor intended target family, where the subfamily is orphan.
# Human liver HepG2 cells are transiently transfected with multiple reporter transcription units (MRTUs) in 6-well plates using FuGene 6 reagent (Roche; 3 ml FuGene/1 mg DNA). The MRTU constructs are regulated by a cis-regulating element (promoter). […] A major difference between the CIS and TRANS system is that in CIS activities of endogenous TFs are measured, whereas the TRANS assay evaluates changes in activities of exogenous, chimeric NR-Gal4 proteins. […] At the end of 24 hour incubation, total RNA was isolated using TriZol reagent (Invitrogen). The isolated RNA is then reverse-transcribed using oligo(dT) primer and Mo-MLV reverse transcriptase (Invitrogen) with DNAse I (Ambion) treatment for 30 min. The one-tenth of the produced cDNA was amplified by PCR using Taq DNA polymerase (Invitrogen) and two reporter sequence-specific primers. The PCR products were fluorescently labeled by primer extension with 6-arboxyfluorescein (6-FAM) 5'-labeled reporter sequence-specific primer (2 min at 95 C, 20 s at 68 C and 10 min at 72 C) and these products were digested with 5U of HpaI (New England Biolabs) for 2h at 37 C. The fragments were purified using Qiaquick PCR columns (Qiagen), analyzed on an ABI 3130xL genetic analyzer (Applied Biosystems) with peak positions identified by using a set of X-rhodamine (ROX)-labeled MapMarker1000 molecular weight standards (BioVentures). The raw capillary electrophoresis data was processed using Attagraph software (Attagene).
# Chain of Hepatocyte nuclear factor 4-alpha (Homo sapiens) (P41235 whole entry, looked up): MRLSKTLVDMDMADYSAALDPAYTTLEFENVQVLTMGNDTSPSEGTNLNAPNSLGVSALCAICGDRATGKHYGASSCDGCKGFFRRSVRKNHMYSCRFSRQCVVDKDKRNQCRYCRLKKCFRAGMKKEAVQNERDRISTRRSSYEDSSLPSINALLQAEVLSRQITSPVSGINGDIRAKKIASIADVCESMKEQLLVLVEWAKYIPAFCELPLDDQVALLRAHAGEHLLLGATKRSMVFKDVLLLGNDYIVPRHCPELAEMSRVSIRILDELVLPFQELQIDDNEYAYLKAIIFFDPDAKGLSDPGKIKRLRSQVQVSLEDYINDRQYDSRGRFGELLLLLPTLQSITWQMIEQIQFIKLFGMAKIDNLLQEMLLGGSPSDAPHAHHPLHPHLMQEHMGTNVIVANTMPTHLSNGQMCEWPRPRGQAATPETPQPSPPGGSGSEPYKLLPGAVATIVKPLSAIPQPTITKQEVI
row,SMILES,outcome
1,c1ccc2[nH]cnc2c1,inactive
2,CC(C)=CCCC(C)CC(=O)O (stereo not given),inactive
3,CCC(C)=O,inactive
4,C=C1C[C@]23C[C@@]1(O)CC[C@H]2[C@@]12C=C[C@H](O)[C@@](C)(C(=O)O1)[C@H]2[C@@H]3C(=O)O,inactive
5,CC=CC=CCOC(=O)C(C)C,inactive
6,CCCOCCO,inactive
7,C=CC(=C)CCCC(C)(C)OC(C)=O,inactive
8,CCCCCCCCCC(=O)OC,inactive
9,C#CC(C)(O)CC(C)C (stereo not given),inactive
10,COC(C)(C)CCCC(C)CC=O (stereo not given),inactive
11,c1ccc(Oc2ccccc2)cc1,inactive
12,CN(C)c1ccncc1,inactive
13,COC(=O)Nc1ccc(Cl)c(Cl)c1,inactive
14,CC(=O)c1c(C)c([N+](=O)[O-])c(C(C)(C)C)c([N+](=O)[O-])c1C,inactive
15,CCCCCCCC(=O)OCCCCCC,inactive
16,CCc1ccc(O)cc1,inactive
17,Cc1cc(S(=O)(=O)O)ccc1N=Nc1c(O)ccc2ccccc12,inactive
18,CC(=O)NCCO,inactive
19,CCN(CCN)c1cccc(C)c1,inactive
20,O=C1OC2(c3ccccc31)c1ccc(O)c(Br)c1Oc1c2ccc(O)c1Br,inactive

row,SMILES,outcome
1,OCCc1ccccc1,inactive
2,N#Cc1cscn1,inactive
3,CCCCC1CCC(O)CC1 (stereo not given),inactive
4,Nc1ccc(N)c2c1C(=O)c1ccccc1C2=O,inactive
5,CCCC(=O)OC(C)(C)Cc1ccccc1,inactive
6,Nc1ccc2c(O)cc(S(=O)(=O)O)cc2c1,inactive
7,CCC(Cl)C(Cl)C(Cl)CC(Cl)C(Cl)C(C)Cl (stereo not given),inactive
8,CCCCCc1ccco1,inactive
9,C=CCCCCCCCCCC,inactive
10,CCCCCCCC(=O)OCC(O)CO (stereo not given),inactive
11,NCc1ccco1,inactive
12,OC[C@H]1O[C@@H](Oc2ccc(O)cc2)[C@H](O)[C@@H](O)[C@@H]1O,inactive
13,CC1(C)C(=O)N(Cl)C(=O)N1Br,inactive
14,Cc1cc(C)nc(NS(=O)(=O)c2ccc(N)cc2)n1,inactive
15,C=CCN(CC=C)CC=C,inactive
16,NC(=S)NNC(N)=S,inactive
17,Cc1ccc(S(N)(=O)=O)cc1,inactive
18,COc1ccc(N=Nc2cc(C)c(N=Nc3ccc(S(=O)(=O)O)cc3)cc2OC)cc1,inactive
19,C=C(C)C(=O)OCC(CC)(COC(=O)C(=C)C)COC(=O)C(=C)C,inactive
20,CCCCCCC(CO)CCCC (stereo not given),inactive
